# Screens from PubChem.
# Most compounds without a hit are left out; they make up all but 12% or so of the library.
# HP1b binding inh: blocks HP1-beta chromodomain binding to methylated histone tails. P83916. AlphaScreen HP1-beta / biotin-H3K9me3 peptide binding. Potency, µM (doses to about 114 µM), without a hit: top-dose activity change, negative = inhibition, actives largely listed as inhibitors. 390,000 tested, 0.56% active; also: nearly all actives have a fitted effect of over 70% in size
#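 Compound inhibition of the preformed complex between 50 nM HP1-beta and 50 nM biotinylated H3K9me3 peptide was read by AlphaScreen. Buffer was PBS pH 7.4 with 0.01% Tween-20. Incubations ran 30 min at room temperature, with 10 ug/mL donor/acceptor beads.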
# L3MBTL1 inh: L3MBTL1 (human) inhibition. Q9Y468. AlphaScreen L3MBTL1–H3K9me1 peptide binding. Potency, µM (top dose mostly 57.1 µM), without a hit: top-dose activity, negative = inhibition, usual class: inhibitors. 230,000 tested, 0.66% active. AID 485360; also: % is scaled to controls: 0 for no effect and ±100 for the full control effect; nearly all actives have a fitted effect of over 60% in size
#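 AlphaScreen assay: L3MBTL1 (50 nM final) was preincubated 30 min at room temperature with biotinylated H3(1-15)K9me1 peptide (75 nM final), then 30 min with library compounds; streptavidin donor and nickel chelate acceptor beads (10 ug/mL final) added, 30 min dark.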
# BAZ2B block: blocks human BAZ2B | 360,000 tested, 4.4% active | AlphaScreen BAZ2B-H3K14Ac peptide displacement | Q9UIF8 | Potency, µM (highest dose often 114 µM), for inactives: at the highest dose activity change, negative = inhibition, actives largely listed as inhibitors; also: % is scaled to controls: 0 for no effect and ±100 for the full control effect; nearly all actives have a fitted effect of over 60% in size
#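 BAZ2B 50 nM plus b-H3(5-23)K14Ac 50 nM, PBS pH 7.4/0.01% Tween-20, 30 min RT; compound added (max 110 uM), 30 min RT; streptavidin donor/Ni-chelate acceptor beads 10 ug/mL final, 20 min dark; AlphaScreen read.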
# G9a block: blocks human histone lysine methyltransferase G9a | Potency, µM (highest dose often 102 µM), for inactives: at the highest dose activity, negative = inhibition, usual class: inhibitors | G9a H3K9 monomethylation, AlphaScreen, 2 h | 350,000 tested, 8.8% active | AID 504332; also: % is scaled to controls: 0 for no effect and ±100 for the full control effect; nearly all actives have a fitted effect of over 75% in size
#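 Using a bead-based AlphaScreen, monomethylated H3K9 product from 2 h room-temperature reactions (G9a 20 nM, peptide 500 nM, SAM 20 uM) was detected with 0.5 ug/mL rabbit anti-H3K9me1 antibody.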
# Sfp inh: blocks B. subtilis Sfp PPTase activity; Potency, µM, inactives show largest response in the series, negative = inhibition, actives largely listed as inhibitors; Biochemical Sfp PPTase activity, qHTS; Q9F4F7; 310,000 tested, 3.5% active;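 also: the enzyme is Sfp with the accession as filed and its product quenches rhodamine fluorescence; 0% = enzyme reaction without inhibitor and -100% = no enzyme wells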
#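 Fluorescence-quenching assay: 15 nM Sfp-PPTase preincubated 15 min at room temperature with compound, then 5 uM rhodamine-CoA and 12.5 uM BHQ-2-labelled YbbR peptide added. Fluorescence (ex 525/em 598 nm) read at start and after 30 min; difference gives rate.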
# JMJD2A Tudor: JMJD2A Tudor domain (human) inhibition. AlphaScreen JMJD2A-Tudor / H3K4me3 peptide binding. O75164. Potency, µM (doses to about 114 µM), without a hit: at the top dose activity change, negative = inhibition, usual class: inhibitors. 390,000 tested, 4.4% active. AID 504339; also: % is scaled to controls: 0 for no effect and ±100 for the full control effect; nearly all actives have a fitted effect of over 50% in size
# * marks the source's active call; other numbers are inactive results; ? = inconclusive; / = no result shown; [ ] = another dose, or the depositor's remark. Calls follow the shape of the dose curve; as a rule, active = well fitted curve in the direction sought with a large enough effect; inconclusive = small, poorly fitted or top-dose-only effect, or another doubt; inactive = no such curve, though single readings can be large; an effect the other way counts as inactive or inconclusive. Potency is read from the fitted curve at half-maximal effect.
SMILES,HP1b binding inh,L3MBTL1 inh,BAZ2B block,G9a block,Sfp inh,JMJD2A Tudor
O=Nc1c(O)n(Cc2cccc(Cl)c2)c2ccccc12,-4%,-2%,-31%,/,6%,-27%
CC(C)C(=O)NC(c1ccc(N(C)C)cc1)c1c(O)ccc2ccccc12 (centres undefined),60%,/,-26%,2.2µM*,12%,-23%
CCc1cc2c(NCCN3CCCCC3)ncnc2s1,28%,/,4%,50µM*,-2%,?
CCc1ccc(-c2csc3[n+]2CCN3C(C)=O)cc1,7%,-7%,?,11µM*,40µM*,-36%
C(=N\N1CCN(Cc2cccc3ccccc23)CC1)/c1cccnc1,-42%,51%,40µM*,50µM*,-9%,45µM*
CCCn1c(N2CCN(CC(=O)c3c(C)n(C)c4ccccc34)CC2)nc2c1c(=O)[nH]c(=O)n2C,7%,7%,1%,-37%,-3%,-14%
Cc1ccc(NC(=S)N2CCN(S(=O)(=O)c3ccc(C)cc3)CC2)cc1,21%,/,-25%,21%,9%,-18%
COc1ccc(N2CCCC2)c(NC(=O)COc2ccccc2)c1,?,/,?,40µM*,-19%,?
Cc1c(Cl)cnc(NC(=O)COC(=O)c2cc3c(s2)CCC(C)C3)c1Cl (centres undefined),10%,-7%,3%,35µM*,9%,-18%
Cc1c(C(=O)OCC(=O)Nc2ccc(N3CCOCC3)cc2)oc2ccccc12,1%,-10%,10%,16%[0.501 µM],/,-16%
CCn1c2ccccc2c2nnc(SCC(=O)N(C)C3CCS(=O)(=O)C3)nc21 (centres undefined),23%,3%,-17%,?,5%,-6%
COc1cccc2c3c(c(C)nc12)CC(CO)O3 (centres undefined),/,/,/,/,28%,/
CN(C)Cc1nc2ccccc2c(=O)n1Cc1nc(-c2cccc([N+](=O)[O-])c2)cs1,?,-7%,-36%,?,3%,?
Cc1cccc[n+]1C1C(c2ccccc2)C(C#N)=C(C(=C=[N-])C#N)NC1(O)C1CC1 (centres undefined),-19%,-2%,-35%,40µM*,2%,?
CCn1nnc(C(=O)O)c1C(=O)O,0%,7%,?,?,1%,20µM*
O=C(c1cnc(N2CCOCC2)c2ccccc12)N1CCN(c2ccc(F)cc2)CC1,22%[57 µM],/,-12%,7%[59 µM],/,-4%
COc1ccc(N2CCn3c2nc2c3c(=O)n(CCc3ccccc3)c(=O)n2C)cc1,/,-7%,-1%,7%,6%,/
Cc1ccc(-c2cc(C(=O)N3CCOCC3)c3ccccc3n2)o1,-16%,4%,/,/,/,-29%
CC(=O)OCC(=O)[C@@]1(O)CCC2C3CC(C)C4=CC(=O)C=CC4(C)C3C(O)CC21C (some centres undefined),/,/,/,/,3%,/
COc1ccc(N2CCN(C(=O)CN(c3cccc(OC)c3)S(=O)(=O)c3ccccc3)CC2)cc1,?,/,?,8.9µM*,3%,?
CC(C)c1ccc(NC(=O)c2cc3c(=O)oc4ccccc4c3s2)cc1,19%,/,-2%,7%[59 µM],/,-14%
Cc1sc2nc(CSC(C)C(=O)Nc3ccccn3)[nH]c(=O)c2c1C (centres undefined),19%,-1%,7%,7.9µM*,/,-8%
CCOc1ccccc1CNc1nc2nc(C)cc(C)n2n1,19%,/,-15%,-26%[59 µM],/,-23%
CCNc1ncc2ncc(=O)n(Cc3cccs3)c2n1,/,/,/,5%[0.501 µM],-12%,/
Cc1cccc2c3c(ccc12)C1=C(C(=O)C3=O)[C@@H](C)CO1,/,/,/,/,-7%,/
SMILES,HP1b binding inh,L3MBTL1 inh,BAZ2B block,G9a block,Sfp inh,JMJD2A Tudor
O=C(O)c1nc(NCCc2ccccc2)ncc1Cl,-9%,/,-18%,35µM*,8%,?
Cc1ccc(Cl)cc1NC(=O)c1ccc2snnc2c1,38%,/,0%,5%[59 µM],/,2%
Cc1ccc(S(=O)(=O)N2CCN(C(=O)c3ccc(Br)o3)CC2)c(C)c1,-17%,/,-30%,79µM*,11%,-22%
CC(C)c1ccc(NC(=O)CSC2=Nc3ccccc3C3=NC(CC(=O)NCc4ccco4)C(=O)N23)cc1 (centres undefined),-5%,/,?,2%[59 µM],/,?
Oc1ccc(Cn2ccnc2)c2cccnc12,20%,1.6µM*,0.71µM*,?,19%,2µM*
COc1cc(OC)cc(C(=O)NC(=S)Nc2nnn(C)n2)c1,?,-5%,?,10µM*,35µM*,?
CSc1ncc(C(=O)N2CCN(c3cccc(C(F)(F)F)c3)CC2)c(C)n1,10%,/,-4%,-2%[59 µM],/,-16%
CC1=CC(C)(C)Nc2ccc(C)cc21,7%,-3%,50µM*,45µM*,45µM*,?
CN(C)C1(CN=Cc2cc(Cl)cc([N+](=O)[O-])c2O)CCCCC1,?,/,45µM*,?,12%,40µM*
O=C(Nc1nnc2n1CCS2)c1ccc(Br)o1,29%,/,20µM*,1.8µM*,56µM*,20µM*
O=C(Nc1ccccc1C(F)(F)F)c1noc2c1CCCCC2,69%,/,82%,29%[59 µM],/,39%
CC1(C)Cc2c(c(N3CCOCC3)nc3sc(C(=O)N4CCCCC4)c(N)c23)CO1,27%,-2%,-36%,4.5µM*,16µM*,?
COc1cc(C(=O)Nc2ccc(NC(=O)c3ccc(C(C)(C)C)cc3)cc2)cc(OC)c1OC,20%,/,-1%,2%[59 µM],/,-8%
O=C(COc1ccc(-c2nnco2)cc1)Nc1ccc(F)c(Cl)c1,-10%,3%,/,/,/,-18%
CC(C)CC(=O)N1CCN(Cc2ccc(Br)cc2)CC1,?,12%,-32%,32µM*,-13%,20µM*
